This note sets out measurements from PubChem BioAssay (NCI).

What all share (assay): NCI-60 one-dose screen, 48 h (100 = growth as untreated, 0 = no growth, -100 = all killed)
Common to all, as to settings: 10 µM unless noted

Experiment [1] concerns SK-MEL-2 melanoma.
For experiment [2], the system named is SN12C renal.
The subject of experiment [3] is UO-31 renal.
For experiment [4], the system named is TK-10 renal.
In experiment [5] the test system is ACHN renal.
For experiment [6], the system named is A498 renal.
Experiment [7] deals with CCRF-CEM leukemia.
Experiment [8] concerns MOLT-4 leukemia.
Experiment [9] deals with SR leukemia.
Experiment [10] has as its system RPMI-8226 leukemia.
For experiment [11], the system named is OVCAR-8 ovarian.
Experiment [12] concerns OVCAR-5 ovarian.
Experiment [13] has as its system OVCAR-4 ovarian.
For experiment [14], the system named is SK-OV-3 ovarian.
Experiment [15] concerns HS 578T breast.
Experiment [16] concerns NCI/ADR-RES ovarian.
The subject of experiment [17] is IGROV1 ovarian.
The subject of experiment [18] is OVCAR-3 ovarian.

This is part of a sample that, as a whole, favours compounds with a hit. Of some 83,000 tested, about 20% had one in any assay.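 Step 1: grow cells in 96-well plates. Step 2: add test compound at a single concentration. Step 3: incubate 48 h. Step 4: record percent growth.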 Unmarked numbers belong to inactive results. Calls of active or inactive are those of the source. How the source made its calls: active means growth percent below 10; inactive means the rest.

`CN1CCN(C(=O)/C=C/c2ccc([N+](=O)[O-])o2)CC1`: the growth was 59.5% in [1]; 91% in experiment [2]; 79.3% in [3]; 159% in experiment [4]; 63.7% in experiment [5]; 76% in experiment [6]. Besides, the growth in experiment [7] was 56.4%; in experiment [8] it was 59.9%; in experiment [9], 53.6%; in experiment [10], 82.3%; in experiment [11], 77.4%; in [12] it was 127%. The growth in experiment [13] is 76.3%; in [14] it was 100%; in experiment [15], 69.2%; in [16], 99.7%.
For `ClC1c2ccccc2CCc2ccccc21`, the growth in experiment [1] is 87.8%; in experiment [2], 103%; in [3], 60%; in [4], 101%; in experiment [5], 95.8%; in experiment [7], 98.7%. Also, the growth in experiment [8] was 107%; in experiment [9] it was 89.2%; in experiment [10], 92%; in experiment [11] it was 94.7%; in experiment [12] it was 86.4%; in [13] it was 85.9%. For the same compound, the growth in [14] was 91.2%; in experiment [17], 72.5%; in experiment [18] it was 100%; in [16] it was 116%.
Turning to `CCCC(=O)Oc1ccc(/C(=C(\C)c2ccc(OC)cc2)c2ccc(OCCN3CCCCC3)cc2)cc1`, the growth in experiment [1] was 80.9%; in experiment [2], 84.8%; in [3], 65.2%; in experiment [5], 91.8%; in experiment [6], 80.7%; in experiment [7], 83.3%. Moreover, the growth in experiment [8] is 72.5%; in experiment [9], -14.9% (active); in experiment [10], 56.9%; in [11], 90.4%; in [12] it was 86.4%; in experiment [13], 75%. The growth in [14] is 79.9%; in [17], 89.9%; in experiment [18], 89.4%; in experiment [15], 84.3%; in experiment [16] it was 75.6%.
Consider `CC(C)Cn1cnc2c3ccccc3nc(NCn3nc(-c4cc(Cl)cc(Cl)c4Cl)oc3=S)c21`, for which the growth in experiment [1] is 90.8%; in experiment [2], 98.5%; in [3], 64.8%; in experiment [4], 108%; in experiment [5] it was 97.6%; in experiment [6], 89.5%. In addition, the growth in experiment [7] was 6.87% (active); in experiment [8], 20.4%; in [9], 25.5%; in [10] it was 74.8%; in [11] it was 98.4%; in [12], 88.3%. The growth in [13] is 88.2%; in experiment [14] it was 109%; in experiment [17] it was 51%; in experiment [15], 116%; in experiment [16], 66.4%.
As to `CCN(CC)CCNCC(O)Cc1ccc(OC)cc1` (stereo unspecified), the growth in [1] was 96.4%; in [2], 98.8%; in [3], 82.6%; in experiment [4] it was 88%; in [6], 109%; in experiment [7] it was 83.9%. For the same compound, the growth in experiment [8] is 73.4%; in [9] it was 88.2%; in experiment [10], 98.1%; in experiment [11], 89.9%; in [12] it was 113%; in experiment [13], 120%. The growth in experiment [14] was 92.3%; in experiment [17], 111%; in [18], 108%; in [15], 95.8%; in experiment [16] it was 107%.
As for `CC(=O)N1N=C(CCC(=O)c2nc3ccc([N+](=O)[O-])cc3[nH]2)OC1c1ccc(O)cc1` (stereo unspecified), the growth in experiment [1] was 57.4%; in experiment [2], 109%; in experiment [3], 80.9%; in experiment [4], 113%; in experiment [5], 106%; in experiment [6], 104%. Besides, the growth in experiment [7] was 114%; in experiment [10] it was 120%; in experiment [11], 105%; in [12], 104%; in experiment [13], 109%; in experiment [14], 75.3%. Besides, the results for the growth in [17], in experiment [15] and in [16] were 103%, 104% and 99.9%, respectively.
As to `Clc1ccc(OCc2nc(-c3ccccc3)n[nH]2)c(Cl)c1`, the growth is 103% in experiment [1]; 96.6% in experiment [2]; 77.1% in [3]; 122% in [4]; 98% in experiment [5]; 104% in experiment [6]. The growth is 85.9% in experiment [7]; 98.7% in [8]; 97.1% in experiment [9]; 94% in [10]; 96.5% in experiment [11]; 99.7% in experiment [12]. Moreover, the growth in experiment [13] is 98.1%; in experiment [14] it was 80.9%; in experiment [17], 97.6%; in [18], 108%; in experiment [15], 88.6%; in experiment [16], 101%.
Turning to `COc1ccc2c(c1)O/C(=C/c1ccc(OCC(=O)Nc3ccc(S(N)(=O)=O)cc3)cc1)C2=O`, the growth was 97.7% in experiment [1]; 98.1% in experiment [2]; 85.6% in experiment [3]; 115% in experiment [4]; 91.5% in experiment [6]; 94.6% in experiment [7]. In addition, the growth in [8] was 88.3%; in experiment [9], 79.1%; in experiment [10] it was 91.3%; in [11] it was 98.6%; in experiment [12], 103%; in experiment [13], 102%. In addition, the growth in experiment [14] is 102%; in experiment [17] it was 111%; in experiment [18] it was 104%; in experiment [15], 99.4%; in experiment [16], 103%.
Turning to `C=C1C(=O)O[C@H]2[C@H]1CC/C(COC(=O)c1ccc(Br)cc1)=C\CC[C@@]1(C)O[C@@H]21`, the growth in experiment [1] is -24.5% (active); in [2], -22% (active); in experiment [3], -89.8% (active); in experiment [4], 8.28% (active); in [5], -93.4% (active); in experiment [6], 100%. Besides, the growth in experiment [7] is -17.5% (active); in experiment [8], -27.2% (active); in [9], -27.5% (active); in [10] it was -44.5% (active); in experiment [11], -36.6% (active); in experiment [12], 1.16% (active). Also, the growth in experiment [13] is -14.3% (active); in experiment [14], 111%; in [17] it was -57.6% (active); in [18], -81.2% (active); in experiment [15] it was 17.8%; in [16] it was 24.7%.
